Screening results: PubChem, National Center for Advancing Translational Sciences (NCATS)
HP1b chromo inh = HTS for Inhibitors of HP1-beta Chromodomain Interactions with Methylated Histone Tails; AlphaScreen HP1-beta / biotin-H3K9me3 peptide binding; Potency, µM (top dose mostly 114 µM), for inactives: at the highest dose activity change, negative = inhibition, usual class: inhibitors; 390,000 tested, 0.56% active; further: nearly all actives have a fitted effect of over 70% in size
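AlphaScreen: HP1-beta (50 nM) preformed 30 min with biotin-H3(1-18)K9me3 peptide (50 nM) in PBS pH 7.4, 0.01% Tween-20. Compound added for 30 min at RT, then streptavidin donor/nickel chelate acceptor beads (10 ug/mL) for 30 min.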
GLS inh = qHTS for Inhibitors of Glutaminase (GLS); Glutaminase kidney isoform, mitochondrial (Homo sapiens), O94925; GLS enzymatic activity, qHTS titration; AID 624170, 2012; 410,000 tested, 0.21% active; Potency, µM (series often up to 45.5 µM), for the others: at the top dose activity change, negative = inhibition, usual class: inhibitors; further: on the % scale 0 is the no-effect control and ±100 the full control effect
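Read-out is an Amplex red fluorescence increase coupled through glutamate oxidase and HRP, measured before and after 30 min room-temperature incubation. hKGA is in 45 mM KH2PO4 (pH 8.2) with 0.02% Tween-20; glutamine added as 1mM solution.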
BAZ2B inh = qHTS Assay for Inhibitors of BAZ2B; Bromodomain adjacent to zinc finger domain protein 2B (Homo sapiens), Q9UIF8; AlphaScreen BAZ2B-H3K14Ac peptide displacement; Potency, µM (highest dose often 114 µM), without a hit: top-dose activity change, negative = inhibition, usual class: inhibitors; 360,000 tested, 4.4% active; further: on the % scale 0 is the no-effect control and ±100 the full control effect; nearly all actives have a fitted effect of over 60% in size
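Protein-peptide AlphaScreen: BAZ2B 50 nM, b-H3K14Ac 50 nM, 1x PBS pH 7.4 + 0.01% Tween-20. Preincubation 30 min RT; cpd 30 min RT (top 110 uM); beads 20 min RT, light-protected.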
JMJD2A Tudor = qHTS Assay for Inhibitors of JMJD2A-Tudor Domain | Lysine-specific demethylase 4A (Homo sapiens), O75164 | AlphaScreen JMJD2A-Tudor / H3K4me3 peptide binding | Potency, µM (doses to about 114 µM), for the others: at the highest dose activity change, negative = inhibition, actives largely listed as inhibitors | 390,000 tested, 4.4% active; further: on the % scale 0 is the no-effect control and ±100 the full control effect; nearly all actives have a fitted effect of over 50% in size
Target sequence (O75164 whole entry, looked up, the tested form may be a part): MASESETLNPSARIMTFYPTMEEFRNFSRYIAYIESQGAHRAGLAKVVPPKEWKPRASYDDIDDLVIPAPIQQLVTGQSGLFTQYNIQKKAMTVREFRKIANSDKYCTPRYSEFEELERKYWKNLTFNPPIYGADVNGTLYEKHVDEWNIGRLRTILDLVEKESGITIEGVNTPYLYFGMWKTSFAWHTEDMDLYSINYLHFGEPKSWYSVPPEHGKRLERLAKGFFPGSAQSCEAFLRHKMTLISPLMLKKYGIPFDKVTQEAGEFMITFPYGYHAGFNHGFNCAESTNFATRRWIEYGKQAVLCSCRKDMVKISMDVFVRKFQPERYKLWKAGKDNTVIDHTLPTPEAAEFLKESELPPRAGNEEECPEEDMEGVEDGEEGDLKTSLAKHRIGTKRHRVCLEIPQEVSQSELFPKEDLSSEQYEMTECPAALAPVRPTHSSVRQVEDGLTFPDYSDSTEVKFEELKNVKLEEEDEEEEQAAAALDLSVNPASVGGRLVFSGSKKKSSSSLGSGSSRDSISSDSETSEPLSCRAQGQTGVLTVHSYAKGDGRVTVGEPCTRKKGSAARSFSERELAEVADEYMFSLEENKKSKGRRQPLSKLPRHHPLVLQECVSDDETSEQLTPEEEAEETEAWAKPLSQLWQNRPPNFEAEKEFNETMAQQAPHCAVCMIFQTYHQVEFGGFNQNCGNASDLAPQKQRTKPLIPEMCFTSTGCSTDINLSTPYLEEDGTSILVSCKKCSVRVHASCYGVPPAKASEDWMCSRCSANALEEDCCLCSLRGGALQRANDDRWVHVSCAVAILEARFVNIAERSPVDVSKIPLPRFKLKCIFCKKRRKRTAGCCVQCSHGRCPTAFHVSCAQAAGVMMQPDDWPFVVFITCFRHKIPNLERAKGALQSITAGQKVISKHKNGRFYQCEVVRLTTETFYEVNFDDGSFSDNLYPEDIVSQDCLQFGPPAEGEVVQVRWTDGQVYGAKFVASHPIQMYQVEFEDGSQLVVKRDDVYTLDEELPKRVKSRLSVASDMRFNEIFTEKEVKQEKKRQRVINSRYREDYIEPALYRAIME
G9a block = qHTS Assay for Inhibitors of Histone Lysine Methyltransferase G9a; Histone-lysine N-methyltransferase EHMT2 (Homo sapiens), Q96KQ7; G9a H3K9 monomethylation, AlphaScreen, 2 h; Potency, µM (series often up to 102 µM), for inactives: at the top dose activity, negative = inhibition, usual class: inhibitors; 350,000 tested, 8.8% active; AID 504332, 2011; further: on the % scale 0 is the no-effect control and ±100 the full control effect; nearly all actives have a fitted effect of over 75% in size
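Quantitative HTS format: methyltransferase activity on a biotin-tagged H3K9 peptide is measured by AlphaScreen, using a rabbit anti-monomethyl-H3K9 antibody with streptavidin donor and anti-IgG acceptor beads. Final levels are 20 nM enzyme, 500 nM peptide, 20 uM SAM; 2 h RT.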
An asterisk follows results filed as active; ? = inconclusive; nt = not tested or not shown; ! = repeats disagree; [ ] = dose if it differs, or a comment. Hits are enriched below; roughly 10% of the tested compounds scored in any of these assays. The call rests on the fitted dose curve; in most records, active means well fitted curve in the direction sought with a large enough effect; inconclusive means small, poorly fitted or top-dose-only effect, or another doubt; inactive means no such curve, though single readings can be large; an effect the other way counts as inactive or inconclusive. Potency means the concentration at half of the fitted maximal effect.

SMILES | HP1b chromo inh | GLS inh | BAZ2B inh | JMJD2A Tudor | G9a block
Cn1c(-c2cccc(Br)c2)cnc1NCc1ccccc1O | ? | 18.0% | 50.1µM* | 20µM* | nt
COc1ccc(OCCn2ccnc2)cc1 | 33.4% | -7.7% | -10.3% | 4.3% | -9.2%[0.501 µM]
Cc1ccc2cc(CN(CC3CCCO3)C(=S)NCc3ccco3)c(=O)[nH]c2c1C (configuration not stated) | ? | 5.6% | ? | ? | 44.7µM*
CC1(NC(=O)CCc2nc3sc4c(c3c(=O)[nH]2)CCCC4)CCS(=O)(=O)C1 (configuration not stated) | -16.1% | -10.9% | 79.4µM* | ? | 50.1µM*
CCCN(CCC)CC(O)Cn1cc(/C=C/C(=O)c2ccc(Br)cc2)c2ccccc21 (configuration not stated) | 8.2% | -2.8% | -26.4% | ? | -1.1%[59 µM]
CCCSc1nc2cc(C)c(C)cc2n1CC(C)O (configuration not stated) | 17.6% | 5.9% | ? | -10.1% | 11.2µM*
Cc1nn(C(C)C(=O)NCCc2ccco2)c(=O)c2nn(-c3ccccc3)c(C)c12 (configuration not stated) | 1.4% | 0.4% | -17.6% | 79.4µM* | 33.3%
O=C1N/C(=C/c2ccc(N3CCOCC3)o2)C(=O)N1c1ccccc1 | -20.2% | 7.3% | -27.5% | ? | 10µM*
C#CCOCCOCCOCCNc1nc(N2CCN(C(=O)[C@H]([C@@H](C)CC)n3cc([C@@H](N)Cc4ccc(O)cc4)nn3)CC2)nc(N2CCN(C(=O)[C@H]([C@@H](C)CC)n3cc([C@@H](N)Cc4ccc(O)cc4)nn3)CC2)n1 | 34.9% | 13.2% | 50.1µM* | ? | -0.7%[12.7 µM]
CCOCCCN(Cc1cc2cc(C)cc(C)c2[nH]c1=O)C(=O)N(CC)CC | 15.2% | 0.6% | 6.0% | 8.8% | -7.3%[59 µM]
Cc1ccc(NC(=O)CSc2nnc(C)c(=O)n2N)c(C)c1 | 15.3% | 9.2% | 50.1µM* | -6.9% | 1.78µM*
Cc1cccc(Cn2c(=O)n(-c3ccc(CC(=O)NCc4ccco4)cc3)c(=O)c3sccc32)c1 | 19.8% | 12.2% | 62.2% | -12.1% | -6.7%
COc1cccc(C(=O)Nc2nnc(-c3cccs3)o2)c1 | 50.2% | 18.3% | ? | -12.8% | -4.4%
CCOc1ccc2oc(C(=O)NCC(c3ccco3)N(C)C)c(C)c2c1 (configuration not stated) | 8.8% | 0.7% | -20.1% | -19.3% | ?
N#Cc1c(SCC(N)=O)nc2c(c1-c1ccncc1)CCCC2 | 38.0% | 5.0% | -3.9% | ? | 39.8µM*
COCCSc1nnc(NC(=O)C2CC(=O)N(c3ccc(C)cc3)C2)s1 (configuration not stated) | 28.1% | -1.4% | -15.0% | -6.8% | nt
O=S(=O)(c1ccccc1)c1nc(-c2ccccc2)oc1N1CCN(c2cccc(Cl)c2)CC1 | -5.4% | -11.7% | -32.8% | -27.8% | -22.3%[59 µM]
CC(Sc1nc(-c2ccccc2)cc(C(F)(F)F)n1)C(=O)Nc1sc2c(c1C#N)CCC2 (configuration not stated) | -22.4% | 2.5% | -18.1%[57.1 µM] | -23.1% | 39.8µM*
Cc1cc(OCC(=O)Nc2ccc(S(=O)(=O)N3CCN(C)CC3)cc2)ccc1Cl | 50.7% | -4.4% | 4.4% | -3.5% | ?
CCOc1ccc(C(=O)NCCCn2ccnc2)cc1 | 30.2% | -14.0% | -6.4% | 0.0% | -36.8%[12.7 µM]
CC(=O)c1c(C)[nH]c(C(=O)CSc2nnc(-c3ccc(Cl)cc3)n2CC2CCCO2)c1C (configuration not stated) | 9.0% | 1.7% | -9.8% | 79.4µM* | 50.1µM*
CCOc1ccc(N(CC)S(=O)(=O)c2cc(Br)cc3c2N(C(C)=O)C(C)C3)cc1 (configuration not stated) | 3.9% | -0.9% | -23.4% | -24.9% | 1.41µM*
O=C(CN1C(=O)CCC1=O)Nc1cccc2c1C(=O)NC2=O | 45.0% | 2.2% | 0.8% | -4.3% | -3.2%
COc1ccccc1Nc1nnc(SCc2cc(=O)n3cc(C)ccc3n2)s1 | 31.5% | 0.0% | -27.6% | -8.3% | 12.6µM*
O=S(=O)(c1ccc(Cl)cc1)c1cnc2ccccc2n1 | 28.0% | -7.6% | -16.7% | -29.2% | -1.3%
CCC(Oc1ccccc1)C(=O)NC1C(=O)N2C1SC(C)(C)C2C(=O)O (configuration not stated) | 13.2% | 25.1µM* | -2.8% | -8.4% | 34.3%[59 µM]
